Laboratory results: PubChem BioAssay (Tox21)
Records with an inconclusive call do not appear. Where a call stands in place of a potency, no number is given. Calls of active or inactive are those of the source. Calls follow the shape of the dose curve; as a rule, active = well fitted cell-killing curve with a large enough effect in the repeat runs (not every such curve was filed as active); inconclusive = weak or mixed curves, or effect the other way; inactive = no such curve, though single readings can be large or run the other way.

Test: qHTS assay to identify small molecule antagonists of the farnesoid-X-receptor (FXR) signaling pathway - cell viability counter screen (AID 743221); also: nearly all actives have a fitted effect of over 50% in size
Details: FXR-bla HEK293T viability, CellTiter-Glo luminescence, 16 h; series mostly up to 62.6 µM
Description: National Center for Advancing Translational Sciences [NCATS]
NIH Chemical Genomics Center [NCGC]
U.S. Environmental Protection Agency [EPA]
National Institutes of Environmental Health Sciences [NIEHS]
National Toxicology Program [NTP]
U.S. Food and Drug Administration [FDA]
The farnesoid-X-receptor (FXR), a nuclear hormone receptor, is highly expressed in liver, intestine, kidney and adrenal cortex. Natural ligands of FXR are the bile acids (Cholic acid, Chenodeoxy cholic acid etc). FXR is an important regulator of diverse metabolic pathways, including the bile acid homeostasis, lipid and glucose metabolisms. FXR regulates the expression of target genes by binding either as a monomer or as a heterodimer with the retinoid X receptor (RXR). Numerous studies have reported that FXR exerts protective function during cholestasis, diabetes, liver regeneration, and cancer. To identify compounds that inhibit FXR signaling, GeneBLAzer FXR-UAS-bla HEK 293T cell line (Invitrogen, Carlsbad, CA) containing a beta-lactamase reporter gene under the control of a UAS response element was used to screen the Tox21 10K compound library. The cytotoxicity of the Tox21 compound library against the FXR-bla cell line was tested in parallel by measuring the cell viability using CellTiter-Glo assay in the same wells.
Tox21 Assay Protocol Summary:
FXR-bla cells were dispensed at 5000 cells/5uL/well in 1536-well black wall/clear bottom plates using a Multidrop Combi (Thermo Fisher Scientific, Waltham, MA) dispenser. After the assay plates were incubated at 37 C and 5% CO2 for 5 h, 23 nL of compounds dissolved in DMSO, positive controls or DMSO only was transferred to the assay plate by a Pintool station (Kalypsys, San Diego, CA), followed by addition of 1 uL Chenodeoxycholic acid (50 uM, final concentration in the wells). The assay plates were incubated at 37C for 16 h. After 1 uL of LiveBLAzerTM B/G FRET substrate was added using a Bioraptr Flying Reagent Dispenser (FRD) workstation (Beckman Coulter, Indianapolis, IN), the plates were incubated at room temperature for 2 h, and fluorescence intensity was measured by an Envision plate reader (PerkinElmer, Shelton, CT). For cell viability readout that measures cytotoxicity, 4uL/well of CellTiter-Glo reagent was added into the assay plates using a Bioraptr FRD. After 30 min incubation at room temperature, the luminescence intensity in the plates was measured using a ViewLux plate reader (PerkinElmer).
Potency is read from the fitted curve at half-maximal effect.

Compound | Potency
O=C(OC[C@H]1O[C@@H](OC(=O)c2cc(O)c(O)c(OC(=O)c3cc(O)c(O)c(O)c3)c2)[C@H](OC(=O)c2cc(O)c(O)c(OC(=O)c3cc(O)c(O)c(O)c3)c2)[C@@H](OC(=O)c2cc(O)c(O)c(OC(=O)c3cc(O)c(O)c(O)c3)c2)[C@@H]1OC(=O)c1cc(O)c(O)c(OC(=O)c2cc(O)c(O)c(O)c2)c1)c1cc(O)c(O)c(OC(=O)c2cc(O)c(O)c(O)c2)c1 | inactive
CCCC/C=C/CCCCO | inactive
Cc1cc(O)c(C(C)(C)C)cc1Sc1cc(C(C)(C)C)c(O)cc1C | 9.75 µM (active)
O=C1CCCc2c1cc1ccc3cccc4ccc2c1c34 | inactive
O=C(NOCC1CC1)c1ccc(F)c(F)c1Nc1ccc(I)cc1Cl | inactive
O=Cc1cc(O)ccc1Br | inactive
CCCCCCCCCCCCCCCC[N+](C)(C)CCN(Cc1ccc(OC)cc1)c1ncccn1 | 26.6 µM (active)
O=c1cc(-c2ccc(O)cc2)oc2cc(O)cc(O)c12 | inactive
Oc1ccc(N=Nc2ccccc2)cc1 | inactive
CC(=O)SC[C@@H](Cc1ccccc1)C(=O)NCC(=O)OCc1ccccc1 | inactive
CCCCCCCCn1sc(Cl)c(Cl)c1=O | 9.77 µM (active)
Oc1ccc(Cl)cc1Sc1cc(Cl)ccc1O | 48.9 µM (active)
CN(C)C(=O)C1(N2CCCCC2)CCN(CC[C@@]2(c3ccc(Cl)c(Cl)c3)CN(C(=O)c3ccccc3)CCO2)CC1 | 32.4 µM (active)
CCCCCCCC(=O)[O-].CCCCCCCC(=O)[O-].[Zn+2] | inactive
Nc1ccccc1O | inactive
CCCCCOC(=O)CCCC | inactive
Cc1cc(N)c(S(=O)(=O)O)cc1Cl | inactive
CCCCCCCCOC(=O)c1ccc(O)cc1 | inactive
CCC(C)(C)C1CCCCC1OC(C)=O (stereo not given) | inactive
CCCCCCCCNC(C)C(O)c1ccc(SC(C)C)cc1 (stereo not given) | 23.7 µM (active)

Compound | Potency
CCN(C(=O)c1cc(C)cc(OC[C@H](C)Nc2ccncc2)c1)C(C)C | inactive
Nc1ccc2cc(S(=O)(=O)O)cc(O)c2c1N=Nc1ccccc1C(F)(F)F | inactive
NC(=O)CC[C@@H]1NC(=O)[C@H](Cc2ccccc2)NC(=O)[C@H](Cc2ccc(O)cc2)NC(=O)CCSSC[C@@H](C(=O)N2CCC[C@H]2C(=O)N[C@@H](CCCN=C(N)N)C(=O)NCC(N)=O)NC(=O)[C@H](CC(N)=O)NC1=O | inactive
O=C(c1ccc(O)cc1O)c1ccc(O)cc1O | inactive
CCCCCCCC[P+](CCCCCCCC)(CCCCCCCC)CCCCCCCC | 17.3 µM (active)
CCCCN1CCCC[C@H]1C(=O)Nc1c(C)cccc1C | inactive
CC(C)(C)C(=O)OCOC(=O)C1N2C(=O)CC2S(=O)(=O)C1(C)C (stereo not given) | inactive
CC1(C)CCC(C)(C)c2cc(C(=O)Nc3ccc(C(=O)O)cc3)ccc21 | inactive
Clc1ccc2n[nH]nc2c1 | inactive
Cc1onc(-c2c(Cl)cccc2Cl)c1C(=O)N[C@@H]1C(=O)N2[C@@H]1SC(C)(C)[C@@H]2C(=O)O | inactive
Cc1ccc2oc(CN(Cc3ccccc3)C(=O)Nc3c(F)cc(F)cc3F)c(-c3ccc(Cl)cc3)c2c1 | inactive
NC(=O)NS(=O)(=O)c1ccc(N)cc1 | inactive
Nc1nc2ccccc2n1Cc1ccc(F)cc1 | inactive
O=C(N/N=C/c1ccccc1O)c1ccncc1 | inactive
CC(NN)c1ccccc1 (stereo not given) | inactive
CCc1cc(SCc2sc(-c3ccc(C(F)(F)F)cc3)nc2CN2CCN(c3ccc(OC)cc3)CC2)ccc1OCC(=O)O | 19.5 µM (active)
C/C=C1/C(=O)C[C@H]2[C@@H]3CCC4=CC(=O)CC[C@]4(C)[C@H]3CC[C@]12C | inactive
Cc1cccc(S(=O)(=O)O)c1C | inactive
O=C(O)c1cc(O)c2c(c1)C(=O)c1cccc(O)c1C2=O | inactive
Cc1c(C)c2c(c(C)c1OC(=O)CCC(=O)O)CC[C@@](C)(CCC[C@H](C)CCC[C@H](C)CCCC(C)C)O2 | inactive
